# Compound activity from PubChem.
# DSG3 Ab inh: human desmoglein-3 autoantibody binding inhibition; P32926; DSG3-coupled beads, scFv-anti-DSG3-GFP binding, flow cytometry; stronger effect = lower value; binding (percent of control), % at 10 µM; 0.48% of 310,000 active; AID 588358;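 active = binding more than 3 SD below its plate's average and above zero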;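 also: hits lower antibody fragment binding to DSG3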
# Target sequence (P32926 whole entry, looked up, the tested form may be a part): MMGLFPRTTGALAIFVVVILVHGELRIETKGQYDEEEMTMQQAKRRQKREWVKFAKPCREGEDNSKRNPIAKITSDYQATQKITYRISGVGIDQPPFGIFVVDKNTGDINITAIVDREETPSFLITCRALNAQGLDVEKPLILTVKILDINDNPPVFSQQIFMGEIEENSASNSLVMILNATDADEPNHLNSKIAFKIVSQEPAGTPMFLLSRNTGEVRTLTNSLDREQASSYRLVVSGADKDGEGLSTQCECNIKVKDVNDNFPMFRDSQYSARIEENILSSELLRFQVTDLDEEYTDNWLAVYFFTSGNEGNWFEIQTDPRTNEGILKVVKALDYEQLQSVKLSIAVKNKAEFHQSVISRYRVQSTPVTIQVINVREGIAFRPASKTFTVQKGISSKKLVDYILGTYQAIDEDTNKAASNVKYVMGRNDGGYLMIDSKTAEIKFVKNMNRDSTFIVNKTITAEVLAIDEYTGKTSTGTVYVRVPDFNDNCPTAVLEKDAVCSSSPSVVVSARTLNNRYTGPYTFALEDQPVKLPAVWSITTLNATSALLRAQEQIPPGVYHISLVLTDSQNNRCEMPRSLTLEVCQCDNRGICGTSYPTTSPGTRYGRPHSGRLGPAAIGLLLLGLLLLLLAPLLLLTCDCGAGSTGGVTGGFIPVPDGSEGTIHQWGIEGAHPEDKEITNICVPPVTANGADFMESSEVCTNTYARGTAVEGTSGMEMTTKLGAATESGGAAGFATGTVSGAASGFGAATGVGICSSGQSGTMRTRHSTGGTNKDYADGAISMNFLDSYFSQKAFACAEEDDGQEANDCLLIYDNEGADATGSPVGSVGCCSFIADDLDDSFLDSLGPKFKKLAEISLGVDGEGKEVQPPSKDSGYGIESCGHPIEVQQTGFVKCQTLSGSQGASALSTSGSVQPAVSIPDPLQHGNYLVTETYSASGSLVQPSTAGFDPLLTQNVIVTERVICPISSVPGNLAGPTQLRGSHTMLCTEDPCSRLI
# rCAG RNA binder: binds r(CAG) RNA repeats. 1.3% of 370,000 active. r(CAG) RNA repeat, TO-PRO-1 dye displacement fluorescence. inhibition, % at 3 µM;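 active = inhibition above the plate cutoff, the mean of all test compounds on that plate plus 3 SD, cut at about 35% in these data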;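 also: higher means more dye released from RNA so lower well fluorescence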
# MsrA inh: inhibitors of bovine MsrA | purified bovine MsrA, absorbance read-out | AID 651718 | 0.75% of 360,000 active | inhibition, % at 15.5 µM; in the data active = inhibition above about 4.5%
# NadD inh: inhibitors of Staphylococcus aureus NadD. purified NadD enzyme, colorimetric absorbance read-out. 0.78% of 360,000 active. inhibition, % at 20 µM. AID 602399; in the data active = inhibition above about 26%
# DAGLB inh: blocks human DAGLB lipase activity; Q8NCG7; HEK293T DAGLB membrane lysate, EnzChek fluorogenic substrate; inhibition, % at 5.17 µM; 0.059% of 340,000 active; in the data active = inhibition above about 34%
# MsrA act: activates bovine MsrA enzyme | purified bovine MsrA, absorbance read-out | activation, % at 10.6 µM | 0.3% of 360,000 active | AID 602163; in the data active = activation above about 7.5%
# rCAG binder conf: r(CAG) RNA repeat binding, confirmation. shares compounds with rCAG RNA binder. TO-PRO-1 dye displacement fluorescence. inhibition, % at 3 µM. 70% of 4,300 active;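 active = inhibition above a per-plate cutoff, the mean inhibition of sample wells plus 3 SD, cut at about 35% in these data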;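 also: loss of TO-PRO-1 fluorescence as compound displaces dye from 1x1 AA loop RNA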
# DNA CAG counter: disrupts DNA CAG TO-PRO-1 complex, flagging rCAG hits; inhibition, % at 3 µM; 94% of 4,300 active; AID 652068; d(CAG) DNA oligo TO-PRO-1 dye displacement, fluorescence; shares compounds with rCAG RNA binder;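 active = inhibition above its plate's cutoff, the mean test-well inhibition plus 3 SD, cut at about 4.8% in these data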;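 also: hits displace the dye from DNA and so lower well fluorescence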
# A number is an active result; . = inactive; / = no result shown. Most compounds without a hit are left out; they make up all but 3.2% or so of the library.
SMILES,DSG3 Ab inh,rCAG RNA binder,MsrA inh,NadD inh,DAGLB inh,MsrA act,rCAG binder conf,DNA CAG counter
Cc1cccc(C)c1-n1nnnc1C(c1ccnc2ccccc12)N(C)Cc1ccccc1 (stereo unspecified),/,.,.,.,/,.,/,/
Cc1cccc(C)c1-n1nnnc1C1c2ccccc2C(=O)N1CCOc1ccccc1 (stereo unspecified),/,.,.,.,/,.,/,/
C/C(=N\Nc1ccc(Cl)c(C(=O)O)c1)c1cccc2ccccc12,.,.,.,.,.,.,/,/
COC(=O)[C@]1(CNC(C)=O)CC(=O)N(C)[C@@H]1c1ccccc1,/,.,/,/,/,/,/,/
O=C(CCCN1C(=O)/C(=C\c2cccs2)SC1=S)Nc1ccccc1O,.,.,.,.,.,.,/,/
O=C(Nc1cccc(Cl)c1)Nc1sccc1-c1nc2ccccc2s1,.,35,.,.,/,.,.,18
Cc1ccc(C(=O)Nc2ccc(C)c(S(=O)(=O)Nc3ccccc3Cl)c2)s1,.,36,.,.,.,.,46,16
CCOC(=O)[C@@]12CCCC3=C1N(CCC3)C(=O)[C@H]2CC(=O)N1CCC(c2ccccc2)CC1,/,.,/,/,/,/,/,/
CCN(c1ccccc1)S(=O)(=O)c1cc(NC(=O)C2CC2)ccc1Cl,.,.,.,.,.,.,/,/
O=C(/C=C/c1ccc(O)c([N+](=O)[O-])c1)c1ccc2ccccc2c1,.,42.3,.,.,.,.,77.9,39.2
O=C(Nc1ccc(Br)cc1F)c1nc[nH]c1C(=O)N1CCc2ccccc2C1,/,.,.,.,.,.,/,/
CCOc1ccc(C(=O)Nc2cc(-c3nc4ccccc4[nH]3)ccc2C)cc1[N+](=O)[O-],/,.,.,.,.,.,/,/
Cc1ccc(S(=O)(=O)N2C[C@H]3C(=O)C[C@@H](c4ccccc4)N(S(=O)(=O)c4ccc(Br)cc4)[C@H]3C[C@H]2c2ccccc2)cc1,/,.,.,.,/,.,/,/
Cc1ccc(Cl)cc1N1CCN(C(=O)C2CCCN(S(=O)(=O)c3cnc[nH]3)C2)CC1 (stereo unspecified),.,.,.,.,.,.,/,/
COc1ccc2nc(-c3ccc(CN4CCC5(CC4)CNc4ccccc45)cc3)c(-c3ccccc3)nc2c1,/,.,.,/,/,/,/,/
Cc1ccc(NC(=O)CN2C(=O)NC3(CCCCC3C)C2=O)cc1S(=O)(=O)N1CCOCC1 (stereo unspecified),.,.,.,.,.,.,/,/
O=C(Nc1nnc([C@H]2C[C@H](O)[C@@H](CO)O2)s1)c1ccc(Oc2ccccc2)cc1,/,.,.,.,/,.,/,/
O=C(O)c1c2c(nc3ccc(S(=O)(=O)N4CCC(C(=O)NCc5ccccc5Cl)CC4)cc13)CCCC2,.,39,.,.,.,.,36,9.5
Cc1ccc(C(=O)Nn2cnc3scc(-c4cccs4)c3c2=O)c(O)c1,.,40,.,.,.,.,.,8.7
C(=N/N1CCN(c2ccccc2)CC1)/c1ccco1,/,.,/,/,/,/,/,/
CCCC[C@@H]1C=C(C(=O)O)[C@H](c2ccc3c(c2)OCO3)N1S(=O)(=O)c1ccc(C)cc1,.,45,.,.,.,.,39,11
O=C(NCC(c1cccs1)N1CCOCC1)c1ccccc1NS(=O)(=O)c1cccc([N+](=O)[O-])c1 (stereo unspecified),.,48.1,.,.,.,.,39.6,11.0
COC(=O)C1=C(CSc2nc3c(cc2C#N)CN(C)CC3)OC(N)=C(C#N)C1c1ccc(F)cc1 (stereo unspecified),.,50,.,.,.,.,.,16
O=C(CCNc1n[nH]c(=O)[nH]c1=O)N/N=C/c1ccccc1Br,.,.,.,.,.,.,/,/
c1coc(-c2nc3c([nH]2)CCc2nonc2-3)c1,.,41.9,.,.,.,.,.,.
SMILES,DSG3 Ab inh,rCAG RNA binder,MsrA inh,NadD inh,DAGLB inh,MsrA act,rCAG binder conf,DNA CAG counter
CCOC(=O)Cc1cc(=O)n2[nH]cc(-c3cccc(Br)c3)c2n1,.,67.0,.,.,.,.,53.2,17.3
Cn1c(COc2ccccc2)nnc1SCC(=O)Nc1ccc(S(=O)(=O)Nc2nccs2)cc1,/,48.9,/,/,/,/,46.6,17.7
O=C(Nc1ccc2c(c1)OCO2)c1cc(C2CCCCN2S(=O)(=O)c2ccccc2)on1 (stereo unspecified),/,.,.,.,/,.,/,/
COc1cccc(-c2nc(SCC(=O)Nc3nc(-c4ccccc4)c(C)s3)[nH]c(=O)c2C#N)c1,.,70,.,.,.,.,92,76
COC(=O)c1cc(NS(=O)(=O)c2ccc(N3CCOCC3)c([N+](=O)[O-])c2)cc(C(=O)OC)c1,.,51,.,.,.,.,40,11
N#Cc1c(NC(=O)CSc2ccccn2)oc(-c2ccccc2)c1-c1ccccc1,.,.,.,.,.,.,/,/
CCOC(=O)C1=CCN(S(=O)(=O)c2ccccc2C)C1c1ccc(Cl)cc1 (stereo unspecified),/,.,.,.,/,.,/,/
O=S(=O)(Nc1cccc(S(=O)(=O)N2CCCCCC2)c1)c1ccccc1,.,.,.,.,.,.,/,/
Cc1[nH]n(-c2ccccc2)c(=O)c1N=Nc1c(O)cc(S(=O)(=O)N(C)C)c2ccccc12,.,41.7,.,55.9,.,.,89.0,66.9
COc1cccc(/C=N/Nc2ccnc(=O)[nH]2)c1O,.,.,.,.,.,.,/,/
O=C(Cc1cc(C(F)(F)F)cc(C(F)(F)F)c1)Nc1c(-c2ccccc2)[nH][nH]c1=O,/,.,.,/,/,/,/,/
Cc1ccccc1S(=O)(=O)NC(=O)C1(C)CCN1C(=O)c1ccccc1CCc1ccccc1 (stereo unspecified),/,50,.,.,/,.,41,10
CC1(Oc2ccccc2)CCN(Cc2ccc(-c3ccccn3)cc2)C1 (stereo unspecified),/,.,.,.,/,.,/,/
CCOC(=O)[C@]12CCCC=C1N(Cc1ccc(Cl)cc1Cl)C(=O)[C@H](CC(=O)NCC1CCCCC1)C2,/,.,.,.,/,.,/,/
C/C(=N\NC(=O)c1cccc(S(=O)(=O)Nc2ccccc2Cl)c1)c1ccc(-n2ccnc2)cc1,.,40,.,.,.,.,45,14
O=C(O)/C(=C\c1ccc(Cl)c([N+](=O)[O-])c1)c1ccc(S(=O)(=O)N2CCCC2)s1,.,71,.,.,.,.,47,15
Cc1ccc(NC(=O)CN(C)C(=O)c2cccnc2Nc2cccc(C(F)(F)F)c2)cc1,.,44,.,.,.,.,.,5.8
CCN(CC)c1ccc(C=Nn2c(-c3ccc(F)cc3)n[nH]c2=S)c(O)c1,/,64.3,/,/,/,/,52.0,15.7
COc1ccc(Br)cc1CNC(=O)Cc1c(C(=O)O)[nH]c2ccc(Cl)cc12,.,58.0,.,.,/,.,44.9,11.5
COC(=O)[C@]12C[C@H](CC(=O)NCc3cccs3)C(=O)N(CCc3ccc(OC)c(OC)c3)C1=C[C@H](C1CCCC1)O[C@@H]2C,/,.,/,/,/,/,/,/
